Assay outcomes (PubChem BioAssay)
SW480 rereplic = induces DNA re-replication in SW480 colon adenocarcinoma cells; SW480 DNA re-replication, Hoechst DNA content imaging, 48 h; Potency, µM (titrated, usually from 46.1 µM), most hits filed as activators; hit rate 1.8% among 340,000; note: nearly all actives have a fitted effect of over 55% in size
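Hoechst fluorescence of nuclei (405 nm excitation, 500-530 nm emission) measured by plate-scanning imager after 48 hr compound exposure at 37 C; re-replication scored as increased number of nuclei with elevated intensity.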
KB-3-1 tox = KB-3-1 parental cell cytotoxicity | KB-3-1 viability, CellTiter-Glo ATP luminescence, 72 h | Potency, µM (doses to about 46.1 µM), usual class: cytotoxic | hit rate 1.4% among 400,000 | AID 1347075; note: nearly all actives have a fitted effect of over 60% in size
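Here the drug-naive KB-3-1 line serves as comparator for MDR sub-line selectivity; cells received compound titrations, 72 h at 37 °C, then CellTiter-Glo readout.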
MCF10A rerep = DNA re-replication induction in MCF 10a cells. MCF 10A DNA re-replication, Hoechst nuclear intensity, 48 h. Potency, µM (series often up to 46.1 µM), most hits filed as activators. hit rate 2.9% among 350,000; note: nearly all actives have a fitted effect of over 50% in size
ELG1 DNA repair = blocks ELG1-dependent DNA repair in HEK293T cells; HEK293T ELG1-luciferase reporter, luminescence, 16 h; DNA damage induced by 5-fluorouridine; Potency, µM (highest dose often 46.1 µM), actives largely listed as inhibitors; hit rate 2.3% among 330,000; AID 504467; note: nearly all actives have a fitted effect of over 55% in size
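In this reporter screen, reduction of luminescence relative to DMSO vehicle indicated activity. Compounds and 5-fluorouridine were added together to 2,000 cells per well, incubated for 16 hr at 37 °C, then developed with ONE-Glo.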
KB-V1 MDR tox = KB-V1 MDR subline cytotoxicity | KB-V1 MDR cells viability, CellTiter-Glo, 72 h | Potency, µM (doses to about 46.1 µM), usual class: cytotoxic | hit rate 3.4% among 400,000; note: nearly all actives have a fitted effect of over 60% in size
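Cells of the MDR subline KB-V1 are plated, dosed with compound at multiple concentrations, and incubated 72 h at 37 degrees C; CellTiter-Glo is then added and luminescence read after 10 min.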
Of the large screens only hits and unclear results are named; the others gave an inactive call; ! = a repeat was not active. The list is not random: actives were taken first. Their share in the collection is about 8.1%. Calls come from the whole dose curve; as a rule, active = well fitted curve in the direction sought with a large enough effect; inconclusive = small, poorly fitted or top-dose-only effect, or another doubt; inactive = no such curve, though single readings can be large; an effect the other way counts as inactive or inconclusive.

CNC1C(O)C(OC2C(N)CC(N)C(OC3OC(CN)=CCC3N)C2O)OCC1(C)O (stereo unspecified)	none (no result: KB-3-1 tox, ELG1 DNA repair, KB-V1 MDR tox)
COc1ccc(C(CNC(=O)c2c(C)nn(Cc3ccc(C)cc3)c2Cl)N2CCOCC2)cc1 (stereo unspecified)	ELG1 DNA repair 21µM (no result: KB-3-1 tox, KB-V1 MDR tox)
CC(=O)Oc1ccc2c(c1)CCC1C2CCC2(C)C(OC(C)=O)CCC12 (stereo unspecified)	KB-3-1 tox inconclusive, MCF10A rerep inconclusive, KB-V1 MDR tox 10µM (no result: ELG1 DNA repair)
CC(=O)N(O)CCCCCNC(=O)CCC(=O)N(O)CCCCCNC(=O)CCC(=O)N(O)CCCCCN	SW480 rereplic 2.5µM!, KB-3-1 tox 21µM!, MCF10A rerep inconclusive, KB-V1 MDR tox inconclusive
O=S(=O)(c1ccccc1)N1CCN(c2nnc(-c3ccccc3)c3ccccc23)CC1	ELG1 DNA repair 23.1µM
Cc1ccc(C(=O)NCC(=O)N(C)CC(=O)Nc2ccccc2Br)s1	KB-V1 MDR tox 20.6µM
CC1CCc2c(sc3nc(SCC(=O)NCc4ccco4)nc(N)c23)C1 (stereo unspecified)	KB-3-1 tox inconclusive, MCF10A rerep inconclusive, KB-V1 MDR tox 13µM
Cc1ccc(NC(=O)c2ncn(CCCNCCCc3ccccc3)n2)cc1C	SW480 rereplic inconclusive (no result: ELG1 DNA repair)
CCn1ncc(Br)c1C(=O)Nc1ccccc1OC	KB-3-1 tox 13µM, KB-V1 MDR tox 12µM
O=C1NC[C@H](c2ccccc2)OC(=O)[C@@H](Cc2ccc(F)cc2)CC/C=C/C[C@@H]1CC(=O)N(CCO)Cc1ccccc1	KB-3-1 tox inconclusive, MCF10A rerep inconclusive, ELG1 DNA repair 23µM
Cc1ccc(S(=O)(=O)N[C@@H](Cc2ccccc2)C(=O)CCl)cc1	SW480 rereplic inconclusive, KB-3-1 tox inconclusive, MCF10A rerep 2.3µM, ELG1 DNA repair 16µM, KB-V1 MDR tox inconclusive
O=C(NCc1ccccc1)C(c1ccco1)N(C(=O)c1csnn1)c1ccccc1 (stereo unspecified)	none
CC(=O)Oc1cccc(C(=O)Nc2ccc(NC(=O)c3cccs3)cc2)c1	ELG1 DNA repair inconclusive
Cc1ccc(S(=O)(=O)N2CCOCC2)cc1C(=O)Nc1ccc(-c2cn3ccsc3n2)cc1	KB-3-1 tox inconclusive, MCF10A rerep inconclusive, ELG1 DNA repair 18µM, KB-V1 MDR tox inconclusive
OCCCNc1cc(-c2ccnc(Nc3cccc(Cl)c3)n2)ccn1	SW480 rereplic inconclusive, KB-3-1 tox inconclusive, MCF10A rerep inconclusive, ELG1 DNA repair 0.58µM, KB-V1 MDR tox 0.13µM
Cc1ccc(Cl)cc1-n1ncc2c(NC3CCCCCC3)ncnc21	KB-3-1 tox 20.6µM, KB-V1 MDR tox inconclusive (no result: SW480 rereplic, MCF10A rerep, ELG1 DNA repair)
O=C(COC(=O)Cc1cccc(C(F)(F)F)c1)Nc1ccc2c(c1)OCCO2	KB-V1 MDR tox inconclusive
CCCn1c(NC(=O)c2ccccc2Br)nc2ccccc21	KB-3-1 tox inconclusive, MCF10A rerep inconclusive, KB-V1 MDR tox 9.2µM
CS(=O)(=O)N1CCc2cc(-c3csc(NC(=O)C(c4ccccc4)c4ccccc4)n3)ccc21	KB-V1 MDR tox inconclusive
COC(=O)c1cccc(C23CC4(C2)[C@H](CN(Cc2ccc(C(F)(F)F)cc2)[C@@H]4c2ccccc2)C3c2ccc(C(F)(F)F)cc2)c1 (stereo partly specified)	KB-3-1 tox 13µM
COc1cc(CNCc2ccccn2)ccc1OCC(=O)NC(C)(C)C	KB-V1 MDR tox 21µM
CNC1=C(N(C(C)=O)c2ccc(Br)cc2)C(=O)c2ccccc2C1=O	SW480 rereplic 8.2µM, KB-3-1 tox inconclusive, MCF10A rerep 0.58µM, ELG1 DNA repair 3.7µM, KB-V1 MDR tox inconclusive
Cc1nc2sccn2c(=O)c1S(=O)(=O)N1CCN(c2ccccc2)CC1	none
O=C(/C=C\N1CCOCC1)c1ccc(Br)cc1	MCF10A rerep 5.8µM, ELG1 DNA repair inconclusive
CCCc1nc(SCC(=O)Nc2nc3c(s2)CCCC3)c2ccccc2n1	MCF10A rerep 16µM
Cc1cc(Br)ccc1NC(=O)COC(=O)c1ccccc1OCC(=O)N(C)C	KB-3-1 tox inconclusive (no result: SW480 rereplic, MCF10A rerep, ELG1 DNA repair)
O=C(C[n+]1cccc(I)c1)c1ccc(F)cc1	none (no result: SW480 rereplic, MCF10A rerep, ELG1 DNA repair)
COc1ccccc1NC(=O)C(=O)NCC1CCCN1S(=O)(=O)c1cccs1 (stereo unspecified)	KB-V1 MDR tox 4.6µM
O=C(Cn1c(=O)nc(-c2ccccc2)c2cc(Cl)ccc21)NCCCc1ccccc1	none (no result: SW480 rereplic, MCF10A rerep, ELG1 DNA repair)
Cc1oc(-c2ccccc2F)nc1CN1CCC(C(=O)NC2CCCCCCC2)CC1	KB-V1 MDR tox 12µM
O=C(Nc1ccc2c(c1)CN(Cc1ccccc1O)CC2)C1CCCO1 (stereo unspecified)	ELG1 DNA repair inconclusive
O=C(NCCC1CCCCN1S(=O)(=O)c1cccs1)C(=O)Nc1cccc(F)c1 (stereo unspecified)	MCF10A rerep inconclusive, KB-V1 MDR tox 16µM
Cc1cccc2sc(NC(=O)c3ccc(Cl)s3)nc12	MCF10A rerep 16.4µM, ELG1 DNA repair inconclusive
Fc1cccc2sc(Nc3nc4cc5c(cc4s3)OCO5)nc12	MCF10A rerep 10µM, ELG1 DNA repair inconclusive
Cc1nc2ccc(Cl)cc2c(-c2ccccc2)c1C(=O)N(C)C	none
CCN(Cc1ccccc1)Cc1ccc(OCc2ccccc2)cc1	none
Cc1cnc(NC(=O)c2cccc(S(=O)(=O)N3CC(C)OC(C)C3)c2)s1 (stereo unspecified)	KB-3-1 tox inconclusive, KB-V1 MDR tox 16µM
COCc1ccc(-c2c(-c3ccc(OC)cc3)oc(=O)c3cc(OC)c(OC)cc23)cc1	MCF10A rerep 2.6µM
COc1ccc(NC(=O)CN2C(=O)C(C)Oc3ccccc32)c(OC)c1 (stereo unspecified)	KB-V1 MDR tox 16µM
CCOc1cc(S(=O)(=O)NCc2ccc(OC)cc2)c(OCC)cc1-n1cnnn1	SW480 rereplic inconclusive, MCF10A rerep inconclusive, KB-V1 MDR tox 5.2µM
COc1cc(NC(=O)CCNS(=O)(=O)c2ccc3c(c2)CCN3C(=O)C2CC2)cc(OC)c1	none (no result: SW480 rereplic, MCF10A rerep, ELG1 DNA repair)
Cc1ccc(NC(=O)c2cc(C)n(-c3ccccc3)c2C)cc1	MCF10A rerep 3.3µM, ELG1 DNA repair inconclusive
CCCCOC(=O)c1cc(-c2ccc(/C=N/n3cnnc3)o2)ccc1Cl	KB-V1 MDR tox 18µM (no result: ELG1 DNA repair)
O=C(NCc1ccccc1Cl)c1ccc2oc(=O)n(Cc3ccccc3)c2c1	KB-3-1 tox inconclusive (no result: SW480 rereplic, MCF10A rerep, ELG1 DNA repair)
